Hit rate of the full screen: of about 39,000 compounds, about 220 (0.56%) showed activity. The list comes from a sample in which actives are over-represented; it also holds similar structures and randomly drawn compounds.
system: Escherichia coli K-12 BW25113; assay: relative growth (OD600 normalised to plate interquartile mean) (fraction); higher = less growth inhibition, active = 0.2 or less; details: 50 µM; LB; incubation time: overnight (16-24 h)
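Also: Wild-type cells incubated without shaking, value is the mean of two biological replicates.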

Row | Compound | relative growth
1 | Cc1ccc(S(=O)(=O)N2C[C@@H](O)COC[C@H]3O[C@H](CC(=O)N[C@H]4CCN(Cc5ccccc5)C4)CC[C@@H]32)cc1 | 1.01 (inactive)
2 | C[C@@H]1CN([C@H](C)CO)C(=O)Cc2cc(NC(=O)Nc3ccc4c(c3)OCO4)ccc2O[C@@H]1CN(C)Cc1ccc(C(F)(F)F)cc1 | 1.02 (inactive)
3 | O=C(NCC[C@@H]1CC[C@H](NS(=O)(=O)c2cccc(F)c2)[C@@H](CO)O1)C1CC1 | 0.987 (inactive)
4 | COc1nc(C)nc(Cl)c1NC1=NCCN1 | 1.03 (inactive)
5 | Nc1nc(=O)c2ncn(COCCO)c2[nH]1 | 1 (inactive)
6 | CN[C@H]1CC[C@@H](c2ccc(Cl)c(Cl)c2)c2ccccc21 | 0.868 (inactive)
7 | CN(C)CC(=O)N[C@@H]1C=C[C@H](CC(=O)NCCN2CCCCC2)O[C@@H]1CO | 0.999 (inactive)
8 | O=C1CN(N=Cc2ccc(-c3ccc([N+](=O)[O-])cc3)o2)C(=O)[N-]1.[Na+] | 1.06 (inactive)
9 | COC(=O)N/N=C/c1ccc([N+](=O)[O-])o1 | 0.0393 (active)
10 | COc1ccc(C#Cc2ccc3c(c2)O[C@@H](CN(C)C(C)=O)[C@@H](C)CN([C@@H](C)CO)S3(=O)=O)cc1 | 1.03 (inactive)
11 | Cc1cc(C(C)(C)CC(C)(C)C)ccc1OCCOCC[N+](C)(C)Cc1ccccc1.[Cl-] | 0.0463 (active)
12 | Cc1nnc(SCC2=C(C(=O)O)N3C(=O)[C@@H](NC(=O)Cn4cnnn4)[C@H]3SC2)s1 | 0.0386 (active)
13 | O=C(NCC(F)(F)F)[C@@H]1[C@@H](CO)[C@@H]2Cn3c(cccc3=O)[C@@H]2N1C(=O)C1CCC1 | 1 (inactive)
14 | CCC1OC(=O)C(C)C(OC2CC(C)(OC)C(O)C(C)O2)C(C)C(OC2OC(C)CC(N(C)C)C2O)C(C)(O)CC(C)C2NC(COCCOC)OC(C2C)C1(C)O (stereo unspecified) | 0.433 (inactive)
15 | Cc1ccc(S(=O)(=O)N[C@H]2CC[C@H](CCNC(=O)CN3CCOCC3)O[C@@H]2CO)cc1 | 1 (inactive)
16 | O=c1[nH]cc(Nc2ccccc2)c(=O)[nH]1 | 1.01 (inactive)
17 | C=CC1=C(C(=O)O)N2C(=O)[C@@H](NC(=O)/C(=N\OCC(=O)O)c3csc(N)n3)[C@H]2SC1 | 0.0479 (active)
18 | Cc1noc(C)c1S(=O)(=O)Nc1ccc2c(c1)C(=O)N([C@@H](C)CO)C[C@H](C)[C@H](CN(C)CC1CC1)O2 | 0.999 (inactive)
19 | CCCCCCCCCCCCCCCC[N+](C)(C)CCN(Cc1ccc(OC)cc1)c1ncccn1 | 0.555 (inactive)

Row | Compound | relative growth
20 | O=C(N/N=C/c1ccc(CO)o1)c1ccccn1 | 1 (inactive)
21 | COc1cc2c(cc1OC)C(=O)C(CC1CCN(Cc3ccccc3)CC1)C2.Cl (stereo unspecified) | 0.0489 (active)
22 | COc1ccc(-c2cnc3c(c2)C(=O)N([C@H](C)CO)C[C@H](C)[C@@H](CN(C)S(=O)(=O)c2ccc(OC)cc2)O3)cc1 | 1 (inactive)
23 | CCCc1nc2c(=O)n(C)c(=O)[nH]c2n1C | 0.999 (inactive)
24 | COc1ccc(NC(=O)N(C)C[C@H]2Oc3c(NS(=O)(=O)c4cn(C)cn4)cccc3C(=O)N([C@@H](C)CO)C[C@@H]2C)cc1 | 0.995 (inactive)
25 | COc1cccnc1N | 0.99 (inactive)
26 | Cl.Nc1c2c(nc3ccccc13)CCCC2 | 0.911 (inactive)
27 | NC1CCN(Cc2ccccc2)CC1 | 1.09 (inactive)
28 | Cc1noc(C)c1S(=O)(=O)Nc1ccc2c(c1)CC(=O)N([C@H](C)CO)C[C@@H](C)[C@H](CN(C)C(=O)NC(C)C)O2 | 1.03 (inactive)
29 | Cc1noc(C)c1NC(=O)Nc1ccc2c(c1)C(=O)N([C@H](C)CO)C[C@H](C)[C@@H](CN(C)C(=O)Nc1ccc(F)cc1)OCCCC[C@@H](C)O2 | 0.985 (inactive)
30 | CCCN1C[C@@H](C)[C@H](OC)CN(C)C(=O)c2ccc(NS(=O)(=O)c3cn(C)cn3)cc2OC[C@@H]1C | 1 (inactive)
31 | Cc1cn([C@H]2C[C@H](O)[C@@H](CO)O2)c(=O)[nH]c1=O | 1.03 (inactive)
32 | CCCNC(=O)N1C[C@H](C)[C@H](OC)CN(C)C(=O)c2ccc(NS(=O)(=O)CC(F)(F)F)cc2OC[C@H]1C | 0.974 (inactive)
33 | C[C@@H]1CN([C@@H](C)CO)C(=O)Cc2cc(NC(=O)Cn3cnnn3)ccc2O[C@H]1CN(C)C(=O)Nc1ccc(C(F)(F)F)cc1 | 0.993 (inactive)
34 | Nc1nnc(-c2ccc([N+](=O)[O-])o2)o1 | 0.258 (inactive)
35 | CC(C)NC(=O)Nc1ccc2c(c1)C(=O)N([C@@H](C)CO)C[C@H](C)[C@H](CN(C)CC1CCCCC1)OCCCC[C@H](C)O2 | 1.01 (inactive)
36 | CN1CCC[C@H]1CO | 0.919 (inactive)
37 | O=C(C[C@H]1C[C@H]2c3cc(NS(=O)(=O)c4ccc(F)cc4)ccc3O[C@H]2[C@H](CO)O1)NC1CCCC1 | 0.974 (inactive)
38 | Cc1ccc(S(=O)(=O)N(C)C[C@@H]2Oc3ccc(NS(=O)(=O)c4ccc(F)cc4)cc3C(=O)N([C@H](C)CO)C[C@@H]2C)cc1 | 1.08 (inactive)

Row | Compound | relative growth
39 | C[C@@H]1CN([C@H](C)CO)C(=O)Cc2cc(NC(=O)Nc3ccc(F)cc3)ccc2O[C@@H]1CN(C)S(C)(=O)=O | 0.979 (inactive)
40 | NCCONC(=O)[C@@H]1CC[C@@H]2CN1C(=O)N2OS(=O)(=O)O | 0.0923 (active)
41 | CCCN(C)C[C@@H]1OCCCC[C@@H](C)Oc2ccc(NC(=O)Nc3ccccc3)cc2C(=O)N([C@H](C)CO)C[C@@H]1C | 1.01 (inactive)
42 | CN(C)[C@@H]1C(=O)[C@@H](C(=O)NCNCCCC[C@H](N)C(=O)O)C(=O)[C@@]2(O)C(=O)[C@@H]3C(=O)c4c(O)cccc4[C@@](C)(O)[C@H]3C[C@@H]12 | 0.977 (inactive)
43 | O=C(C[C@H]1CC[C@@H](NC(=O)c2cccnc2)[C@H](CO)O1)NCCN1CCCCC1 | 1 (inactive)
44 | C[C@@H]1CN([C@H](C)CO)C(=O)Cc2cc(NS(=O)(=O)c3cccs3)ccc2O[C@@H]1CN(C)Cc1ccc(Cl)c(Cl)c1 | 1.01 (inactive)
45 | C[C@@H]1CCCCO[C@H](CN(C)S(=O)(=O)c2ccc(Cl)cc2)[C@H](C)CN([C@@H](C)CO)C(=O)c2cc(NC(=O)c3ccncc3)ccc2O1 | 0.997 (inactive)
46 | O=C(C[C@@H]1CC[C@@H](NS(=O)(=O)c2ccc(F)cc2)[C@@H](CO)O1)N1CCC(Cc2ccccc2)CC1 | 0.987 (inactive)
47 | Cc1noc(C)c1NC(=O)Nc1ccc2c(c1)CC(=O)N([C@H](C)CO)C[C@@H](C)[C@H](CN(C)CC1CC1)O2 | 1.02 (inactive)
48 | C[C@H](NC(=O)C[C@H]1C=C[C@H](NC(=O)CN2CCOCC2)[C@@H](CO)O1)c1ccccc1 | 0.983 (inactive)
49 | CCn1cc(C(=O)O)c(=O)c2cc(F)c(N3CCNC(C)C3)c(F)c21.Cl (stereo unspecified) | 0.0478 (active)
50 | CC(C)(ON=C(C(=O)NC1C(=O)N2C(C(=O)[O-])=C(C[n+]3ccccc3)CSC12)c1csc(N)n1)C(=O)O (stereo unspecified) | 0.0511 (active)
51 | C[C@H](CO)N1C[C@H](C)[C@@H](CN(C)CC2CCCCC2)Oc2ccc(NC(=O)CCN3CCOCC3)cc2C1=O | 0.981 (inactive)
52 | COc1oc(C(=O)NC2CCCCC2)c(-c2ccc(Cl)cc2)c1S(=O)(=O)c1cccc(Cl)c1 | 0.914 (inactive)
53 | C[C@@H]1CN([C@H](C)CO)S(=O)(=O)c2ccc(Br)cc2O[C@@H]1CN(C)C(=O)NC1CCCC1 | 0.989 (inactive)
54 | COC(=O)C1=C[C@@H](O)[C@@H](O)[C@H](O[C@@H]2O[C@H](COC(=O)/C=C/c3ccccc3)[C@@H](O)[C@H](O)[C@H]2O)C1 | 0.984 (inactive)
55 | Cc1noc(C)c1NC(=O)N(C)C[C@@H]1OCCCC[C@H](C)Oc2ccc(NC(=O)CCC(F)(F)F)cc2C(=O)N([C@H](C)CO)C[C@@H]1C | 0.979 (inactive)
56 | NC(C(=O)NC1C(=O)N2C(C(=O)O)=C(Cl)CSC12)c1ccccc1 (stereo unspecified) | 0.0491 (active)

— the supplement of paper PMC9446081
